The supplement of paper PMC6089552
About 300 (9.4%) of roughly 3,200 compounds showed activity. Many of the other results were omitted from the sample, so actives are more common in it than they were.

Test system: A673/TR/shEF
Experiment: cell viability (LOESS-normalised, relative to median of negative controls) (log2 ratio); higher = more viable cells (less compound effect), active = hit call of the paper (over 3 MAD below the median)
Conditions: treatment time: 72 h
Procedure, shortened: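 A673/TR/shEF Ewing sarcoma cells were plated at 1,500 per well in 384-well plates and cultured with or without doxycycline, added 24 h before compounds, to induce EWS-FLI1 shRNA knockdown. Library compounds at two or more concentrations, alongside DMSO controls, were applied for three days. Cell viability was measured by CellTiter-Glo luminescence on an Envision reader. Readings were LOESS-corrected per plate, divided by the median of negative controls and log2-transformed, and hits were wells lying at least three median absolute deviations from the median of all screened wells.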

[1] = 0.103 µM, library screen: screen3, EWS-FLI1 expression: high (no doxycycline)
[2] = 0.103 µM, library screen: screen3, EWS-FLI1 expression: low (doxycycline-induced shRNA knockdown)
[3] = 0.25 µM, library screen: screen1, EWS-FLI1 expression: high (no doxycycline)
[4] = 0.25 µM, library screen: screen1, EWS-FLI1 expression: low (doxycycline-induced shRNA knockdown)
[5] = 0.308 µM, library screen: screen3, EWS-FLI1 expression: high (no doxycycline)
[6] = 0.308 µM, library screen: screen3, EWS-FLI1 expression: low (doxycycline-induced shRNA knockdown)
[7] = 0.926 µM, library screen: screen3, EWS-FLI1 expression: high (no doxycycline)
[8] = 0.926 µM, library screen: screen3, EWS-FLI1 expression: low (doxycycline-induced shRNA knockdown)
[9] = 2.5 µM, library screen: screen1, EWS-FLI1 expression: high (no doxycycline)
[10] = 2.5 µM, library screen: screen1, EWS-FLI1 expression: low (doxycycline-induced shRNA knockdown)
[11] = 2.8 µM, library screen: screen3, EWS-FLI1 expression: high (no doxycycline)
[12] = 2.8 µM, library screen: screen3, EWS-FLI1 expression: low (doxycycline-induced shRNA knockdown)
[13] = 8.3 µM, library screen: screen3, EWS-FLI1 expression: high (no doxycycline)
[14] = 8.3 µM, library screen: screen3, EWS-FLI1 expression: low (doxycycline-induced shRNA knockdown)
[15] = 25 µM, library screen: screen3, EWS-FLI1 expression: high (no doxycycline)
[16] = 25 µM, library screen: screen3, EWS-FLI1 expression: low (doxycycline-induced shRNA knockdown)
[17] = 0.25 µM, library screen: screen2, EWS-FLI1 expression: high (no doxycycline)
[18] = 0.25 µM, library screen: screen2, EWS-FLI1 expression: low (doxycycline-induced shRNA knockdown)
[19] = 2.5 µM, library screen: screen2, EWS-FLI1 expression: high (no doxycycline)
[20] = 2.5 µM, library screen: screen2, EWS-FLI1 expression: low (doxycycline-induced shRNA knockdown)

Measured: cell viability (log2)

C=C1c2cccc(O)c2C(O)=C2C(=O)[C@]3(O)C(O)=C(C(N)=O)C(=O)[C@@H](N(C)C)[C@@H]3[C@@H](O)[C@H]12
active: [3] -0.16 | [9] -0.0967
inactive: [1] -0.0411 | [2] 0.0402 | [4] 0.0695 | [5] -0.0282 | [6] 0.0462 | [7] -0.105 | [8] 0.0725 | [10] 0.152 | [11] -0.0751 | [12] 0.0891 | [13] -0.0644 | [14] 0.0589 | [15] -0.0984 | [16] 0.0914

C=C1c2c(Cl)ccc(O)c2C(O)=C2C(=O)[C@]3(O)C(O)=C(C(N)=O)C(=O)[C@@H](N(C)C)[C@@H]3[C@@H](O)[C@H]12.O=C(O)c1cc(S(=O)(=O)O)ccc1O
active: [3] -0.128 | [9] -0.126
inactive: [4] 0.0882 | [10] 0.0927

C[C@H]1c2cccc(O)c2C(O)=C2C(=O)[C@]3(O)C(O)=C(C(N)=O)C(=O)[C@@H](N(C)C)[C@@H]3[C@@H](O)[C@@H]21
inactive: [3] 0.0339 | [4] 0.251 | [17] 0.0723 | [18] 0.0745 | [9] 0.0598 | [10] 0.256 | [19] -0.00226 | [20] 0.0538

CN(C)c1ccc(O)c2c1C[C@H]1C[C@H]3[C@H](N(C)C)C(=O)C(C(N)=O)=C(O)[C@@]3(O)C(=O)C1=C2O
inactive: [4] -0.0588 | [17] 0.0664 | [18] 0.133 | [10] 0.0344 | [19] 0.00725 | [20] 0.0554
active: [3] -0.177 | [9] -0.0936

CCCCCCCCCCCCCCC[C@@H](O)[C@H](CO)NC(C)=O
inactive: [17] 0.176 | [18] 0.139 | [19] 0.0603 | [20] 0.124

NC(=S)c1ccc[n+]([C@@H]2O[C@H](COP(=O)(O)OP(=O)(O)OC[C@H]3O[C@@H](n4cnc5c(N)ncnc54)[C@H](OP(=O)(O)O)[C@@H]3O)[C@@H](O)[C@H]2[O-])c1
inactive: [17] 0.209 | [18] 0.145 | [19] 0.254 | [20] 0.143

Clc1ccc(CN2CCN(Cc3c[nH]c4ccccc34)CC2)cc1
inactive: [3] 0.142 | [4] 0.175 | [9] 0.152 | [10] 0.116

COc1ccc2c(c1)OCC(=Cc1ccc(OC)c(O)c1)C2=O
inactive: [3] 0.111 | [4] 0.0739 | [9] 0.125 | [10] 0.0254

CCOC(=O)C1=C(C)NC2=C(C(=O)CC(C)(C)C2)C1c1coc2ccccc2c1=O (stereo not drawn)
inactive: [3] 0.113 | [4] 0.123 | [9] 0.0647 | [10] 0.0912

COc1ccc(CNS(=O)(=O)c2ccc(NC(C)=O)cc2)cc1
inactive: [3] 0.136 | [4] 0.114 | [9] 0.073 | [10] 0.0317

CC(=O)O[C@@H]1CC2C(C)(C)CCC[C@]2(C)C2CC[C@]3(C)C(=CC(=O)O[C@H]3c3ccoc3)[C@@]21C (stereo partly drawn)
inactive: [3] 0.0969 | [4] 0.0706 | [9] 0.0583 | [10] 0.123

CC1=C(C(=O)OC2CCCC2)C(c2coc3ccccc3c2=O)C2=C(CCCC2=O)N1 (stereo not drawn)
inactive: [3] 0.0306 | [4] 0.112 | [9] 0.0744 | [10] 0.0338

Cc1cc(=O)c2c(o1)-c1c(cc(O)c(O)c1C(=O)O)OC2
inactive: [3] 0.0145 | [4] 0.0255 | [9] 0.0451 | [10] 0.0692

N[C@@H](CC(=O)O)C(=O)O
active: [17] -0.146
inactive: [18] 0.087 | [19] 0.0127 | [20] 0.00419

N[C@@H](CCC(=O)O)C(=O)O
inactive: [17] 0.193 | [18] 0.073 | [19] 0.108 | [20] 0.15

N[C@H](CO)C(=O)O
inactive: [17] 0.128 | [18] 0.103 | [19] 0.162 | [20] 0.112

CNc1ccccc1C(=O)N1CCc2c([nH]c3ccccc23)C1=O
inactive: [3] 0.0191 | [4] -0.0744 | [9] 0.0945 | [10] 0.0188

COC1[C@H](O)[C@@H](O)C(O)[C@H](O)[C@H]1O (stereo partly drawn)
inactive: [3] 0.0827 | [4] 0.0562 | [9] 0.177 | [10] 0.115

CC(=O)O[C@H]1CC[C@]2(C)[C@H]3C(=O)C=C4[C@@H]5C[C@@](C)(C(=O)O)CC[C@]5(C)CC[C@@]4(C)[C@]3(C)CC[C@H]2C1(C)C
inactive: [3] 0.0602 | [4] 0.011 | [9] 0.129 | [10] 0.0507

CO[C@@H](C(=O)N1Cc2[nH]nc(NC(=O)c3ccc(N4CCN(C)CC4)cc3)c2C1)c1ccccc1
inactive: [2] 0.0472 | [6] -0.0579
active: [1] -0.25 | [5] -0.418 | [7] -0.596 | [8] -0.134 | [11] -0.679 | [12] -0.355 | [13] -0.794 | [14] -0.46 | [15] -1.13 | [16] -1.21

O=C(Nc1cc(C(=O)Nc2ccc(S(=O)(=O)O)c(S(=O)(=O)O)c2)cc(C(=O)Nc2ccc(S(=O)(=O)O)c(S(=O)(=O)O)c2)c1)Nc1cc(C(=O)Nc2ccc(S(=O)(=O)O)c(S(=O)(=O)O)c2)cc(C(=O)Nc2ccc(S(=O)(=O)O)c(S(=O)(=O)O)c2)c1
inactive: [17] 0.215 | [18] 0.101 | [19] 0.0469 | [20] 0.125

O=C(Nc1cccc(C(=O)Nc2ccc(S(=O)(=O)O)c3cc(S(=O)(=O)O)cc(S(=O)(=O)O)c23)c1)Nc1cccc(C(=O)Nc2ccc(S(=O)(=O)O)c3cc(S(=O)(=O)O)cc(S(=O)(=O)O)c23)c1
inactive: [17] 0.11 | [18] 0.117 | [19] 0.167 | [20] 0.0855

Cc1ccc(C(=O)Nc2ccc(S(=O)(=O)O)c3cc(S(=O)(=O)O)cc(S(=O)(=O)O)c23)cc1NC(=O)c1cccc(NC(=O)Nc2cccc(C(=O)Nc3cc(C(=O)Nc4ccc(S(=O)(=O)O)c5cc(S(=O)(=O)O)cc(S(=O)(=O)O)c45)ccc3C)c2)c1
active: [17] -2.98 | [18] -2.91 | [19] -3.46 | [20] -3.2
inactive: [3] 0.152 | [4] 0.0138 | [9] 0.0749 | [10] 0.0704

OCCN(C(=S)Nc1ccc2nccnc2c1)c1ccccc1
inactive: [3] 0.0686 | [4] 0.0667 | [9] 0.0818 | [10] 0.102

CC12CCC3c4ccc(OC(=O)c5ccccc5)cc4CCC3C1CCC2=O (stereo not drawn)
inactive: [3] -0.000312 | [4] 0.0356 | [9] 0.0819 | [10] 0.000425

Cc1cc(OC(=O)c2c(C)cc(O)cc2O)cc(O)c1C(=O)O
inactive: [3] 0.0848 | [4] -0.00358 | [9] 0.0665 | [10] 0.0394

O=C1C(CC[S+]([O-])c2ccccc2)C(=O)N(c2ccccc2)N1c1ccccc1 (stereo not drawn)
inactive: [3] 0.123 | [4] 0.158 | [9] 0.184 | [10] 0.139

CCCCC1C(=O)N(c2ccccc2)N(c2ccccc2)C1=O
inactive: [1] 0.0537 | [2] 0.0214 | [3] 0.128 | [4] 0.109 | [17] 0.0899 | [18] 0.0435 | [5] 0.172 | [6] 0.159 | [7] 0.0763 | [8] 0.0956 | [9] 0.118 | [10] 0.1 | [19] 0.084 | [20] 0.0326 | [11] 0.137 | [12] 0.112 | [13] 0.169 | [14] 0.123 | [15] 0.117 | [16] 0.141

CCCCC1C(=O)N(c2ccccc2)N(c2ccc(O)cc2)C1=O (stereo not drawn)
inactive: [3] 0.139 | [4] 0.0945 | [10] 0.2
active: [9] -0.129

COc1cccc(CN2CCN(Cc3c[nH]c4ccccc34)CC2)c1
inactive: [3] 0.11 | [4] 0.105 | [9] 0.138 | [10] 0.0572

NC[C@H](O)c1ccc(O)c(O)c1
inactive: [3] 0.152 | [4] -0.0124 | [17] 0.069 | [18] 0.102 | [9] 0.127 | [10] 0.154 | [19] 0.0755 | [20] 0.101

NCC(O)c1ccc(O)c(O)c1 (stereo not drawn)
inactive: [18] 0.0558 | [19] 0.0351 | [20] -0.00208
active: [17] -0.177

CNC[C@H](O)c1ccc(O)c(O)c1
inactive: [1] 0.00528 | [2] 0.0495 | [3] 0.106 | [4] 0.0509 | [17] 0.169 | [18] 0.0474 | [5] 0.079 | [6] 0.091 | [7] 0.0631 | [8] 0.0893 | [9] 0.183 | [10] 0.209 | [19] 0.122 | [20] 0.099 | [11] 0.0488 | [12] 0.0524 | [13] -0.00361 | [14] 0.0638 | [15] 0.098 | [16] 0.00995

CS(=O)(=O)CCCCN=C=S
inactive: [3] 0.17 | [4] 0.115 | [9] 0.227 | [10] 0.0923

NS(O)(O)Cc1noc2ccccc12
inactive: [17] 0.153 | [18] 0.0786 | [19] 0.183 | [20] 0.124
